{"source": "PubChem BioAssay (NCI)", "note": "This is part of a sample that, as a whole, favours compounds with a hit. Of some 83,000 tested, about 20% had one in any assay.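 Interpretation: 100, growth as untreated; towards 0, rising growth inhibition; 0, no net growth; 0 to -100, cell death. Compounds scoring below 10 were considered active.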 Active and inactive are the calls of the source.", "data": [{"tested_on": "HL-60(TB) leukemia", "experiment": "NCI-60 one-dose screen, 48 h (100 = growth as untreated, 0 = no growth, -100 = all killed)", "conditions": "10 µM unless noted", "values": [{"smiles": "CC(C)[C@@H]1CC[C@]2(CO2)[C@@H]2C(=O)OCC(C(=O)O)=C[C@H]21", "growth": "-12.4% (active)"}, {"smiles": "COc1ccc2c(c1)CC/C(=C\\c1ccc(OCC(=O)Nc3nc4ccccc4s3)cc1)C2=O", "growth": "87.6% (inactive)"}, {"smiles": "CN1C(=O)/C(=C/c2ccc(C(=O)Nc3ncc(Cc4ccc(F)cc4)s3)cc2)SC1=S", "growth": "37.6% (inactive)"}, {"smiles": "OCCN1CCOCC1", "growth": "121% (inactive)"}, {"smiles": "Cc1[nH]c2ccccc2c1C1=CC(=O)C=CC1=O", "growth": "12.4% (inactive)"}, {"smiles": "CCN(CC)Cc1cc(C=C2C(=O)NC(=S)NC2=O)cc(OC)c1O", "growth": "106% (inactive)"}, {"smiles": "COc1cc2ncnc(Nc3ccc(OCc4cccc(F)c4)c(Cl)c3)c2cc1NC(=O)C1CCCC1", "growth": "99% (inactive)"}, {"smiles": "OC1COC(OCc2ccccc2)C(O)C1O", "note": "(stereo not given)", "growth": "101% (inactive)"}, {"smiles": "COc1ccc(-c2cc(-c3ccccc3)nc(SCCCCCC(=O)NO)n2)cc1", "growth": "-26.2% (active)"}, {"smiles": "CC/C=C\\C=C/C(=O)N/C=C/CC1Cc2cccc(O)c2C(=O)O1", "note": "(stereo not given)", "growth": "17.4% (inactive)"}, {"smiles": "O=C(NC(=S)Nc1ccccn1)c1ccccc1", "growth": "95.8% (inactive)"}, {"smiles": "CC(C)c1ccc(-c2cnc3nonc3n2)cc1", "growth": "-18.3% (active)"}, {"smiles": "CCC(CCCN1C(=O)c2ccccc2C1=O)Nc1cc(OC)cc2cccnc12", "note": "(stereo not given)", "growth": "86.1% (inactive)"}, {"smiles": "Cc1cc(Cl)c2ccc(N(C)C)cc2n1", "growth": "93.6% (inactive)"}, {"smiles": "CC1(C)C(N)=Nc2cc(OCCCN3Cc4ccccc4C3)c(OCC3CC3)cc21", "growth": "36.2% (inactive)"}, {"smiles": "CCN(CC)c1ccc(-c2cc(-c3cc(OC)c(OC)c(OC)c3)nc(N3CCC(O)CC3)c2C#N)cc1", "growth": "-14.1% (active)"}, {"smiles": "Cc1cc(=O)oc2cc(OC(=O)N3CCN(C)CC3)ccc12", "growth": "106% (inactive)"}, {"smiles": "COc1cc(-c2ccc3c(c2)NC(=O)/C3=C\\c2ccc[nH]2)ccc1O", "growth": "-12.6% (active)"}, {"smiles": "Nc1ncc(-c2ccc3ncnc(N4CCc5cc(F)c(Cl)cc54)c3c2)cc1C(F)(F)F", "growth": "21.5% (inactive)"}, {"smiles": "C=C(C)[C@@H]1CC[C@]2(C(=O)O)CC[C@]3(C)[C@H](CC[C@@H]4[C@@]5(C)CCC(NC(=O)c6cccc(OC(C)=O)c6OC(C)=O)C(C)(C)[C@@H]5CC[C@]43C)[C@@H]12", "note": "(stereo not given in full)", "growth": "-13.1% (active)"}, {"smiles": "O=C1Nc2ccc(F)cc2/C1=C/c1nc(-c2ccc(F)cc2)n2ccccc12", "growth": "103% (inactive)"}, {"smiles": "CC(=O)ON1CCCC(P(=O)(OCCSC(=O)C(C)(C)C)OCCSC(=O)C(C)(C)C)C1=O", "note": "(stereo not given)", "growth": "14% (inactive)"}, {"smiles": "O=C1/C(=C\\c2ccc(F)cc2)CN(C(=O)c2ccccc2F)C/C1=C\\c1ccc(F)cc1", "growth": "-4.26% (active)"}, {"smiles": "Cn1c2c(Cl)c(Cl)ccc2c2c(C#N)c[nH]c(=O)c21", "growth": "107% (inactive)"}, {"smiles": "C=CCn1c(SCC(=O)Nc2ccc(C(=O)/C=C/c3ccc(Cl)cc3)cc2)nnc1-c1cc(-c2ccccc2)nc2ccccc12", "growth": "99.8% (inactive)"}, {"smiles": "COc1cc(-c2csc(NC(=O)c3cc(C(F)(F)F)cc(C(F)(F)F)c3)n2)cc(OC)c1OC", "growth": "29.6% (inactive)"}, {"smiles": "CC(C)c1[nH]nc2c(NCc3ccc(-c4ccccn4)cc3)nc(SCCN(C)C)nc12", "growth": "-16.4% (active)"}, {"smiles": "CC(=O)Nc1nc(C)c(C(=O)N/N=C/N2CCCCC2)s1", "growth": "131% (inactive)"}, {"smiles": "COc1cc2nc(-c3cccc4cccnc34)nc(NC3CCN(Cc4ccccc4)CC3)c2cc1OC", "growth": "-63.4% (active)"}, {"smiles": "O=C1/C(=C\\c2ccccn2)c2ccccc2N1c1c(Cl)cccc1Cl", "growth": "1.39% (active)"}, {"smiles": "C=C1C(=O)O[C@H]2[C@H]1CCC(/C=N/c1ncc(Br)cc1N)=C\\CC[C@@]1(C)O[C@@H]21", "growth": "-21.4% (active)"}, {"smiles": "CC(=O)c1nn(-c2ccccc2)/c(=N\\N=C\\c2coc3ccc(F)cc3c2=O)s1", "growth": "105% (inactive)"}, {"smiles": "CC[N+](CC)(CCOCCOCC[N+](CC)(CC)Cc1ccc([N+](=O)[O-])cc1)Cc1ccc([N+](=O)[O-])cc1", "growth": "93.4% (inactive)"}, {"smiles": "O=C(O)CN1C(=O)c2cccc3cccc(c23)C1=O", "growth": "118% (inactive)"}, {"smiles": "Oc1ccccc1-c1nnc(CNc2ccc(Cl)cc2)o1", "growth": "4.56% (active)"}, {"smiles": "CN(C)c1ccc(Cc2cc(-c3ccccc3)nn(C/C(=N/O)c3ccccc3)c2=O)cc1", "growth": "54.3% (inactive)"}, {"smiles": "CCOC(=O)C/C(=N\\Nc1cc(=O)[nH]c2ccc(Cl)cc12)C(=O)OCC", "growth": "90.6% (inactive)"}, {"smiles": "CCOC(=O)Cc1cc(Br)c(OCc2ccccc2)c(Br)c1", "growth": "71.7% (inactive)"}, {"smiles": "O[C@@H]1CO[C@H]2[C@@H]1OC[C@@H]2O", "growth": "98% (inactive)"}, {"smiles": "N#C/C(=C\\c1ccccc1Cl)c1cc2ccccc2[nH]1", "growth": "98.8% (inactive)"}]}]}
